In PubChem BioAssay AID431 (Sanford-Burnham Center for Chemical Genomics, 2006) one finds cytotoxicity data, which are given here for 98 molecules.

The structures appear in SMILES notation. Screen size: about 63,000 compounds; about 1,100 (1.7%) were called active.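 Rule for the calls: active = compounds whose percent cytotoxicity in the single-dose primary screen, scaled between solvent and toxic-drug controls, exceeds 50; inactive = the rest.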 This excerpt belongs to a sample that is enriched for actives. Potency and affinity values are given separately.

This assay is described as follows: cytotoxicity in KRAS-transformed pancreatic duct cells, primary screen, cell-based, fluorescence, HTS (AID 431).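 Note: 0% = DMSO solvent wells and 100% = doxorubicin-treated wells.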 Conditions: HPDE-C7K KRASV12 cells, Alamar Blue viability, 48 h; at 10 µM; stronger effect = higher value.
On to `COc1ccc(-c2[nH]ncc2-c2ccc(Cl)cc2)c(O)c1`, for which the cytotoxicity was 47% (inactive).
Regarding `COCc1cc(CN2CCCC2)c(O)c2ncccc12`, the cytotoxicity is -4.6% (inactive).
As to `COC(=O)CSc1ncnc2c1sc1nc(-c3ccco3)c3c(c12)CC(C)(C)OC3`, the cytotoxicity is 15.4% (inactive).
The result for `CCNc1sc(C(=O)c2cccs2)c(N)c1C#N` reads -11.8% (inactive); that for `CC1CC(C)CN(S(=O)(=O)c2ccc3c(c2)oc(=O)n3CC(=O)N2CCOCC2)C1` (stereo not drawn), 2.5% (inactive); that for `Nc1ccc(-n2c(N)c(C(=O)NCc3ccc4c(c3)OCO4)c3nc4ccccc4nc32)cc1`, 35.9% (inactive).
The result for `c1ccc2c(c1)[nH]c1c(N3CCCC3)ncnc12` reads 20% (inactive); that for `CCN(CC)c1ccc2cc(NC(=O)CCC(=O)O)c(=O)oc2c1`, 15.5% (inactive); that for `COc1cccc(Nc2nc(-c3sc(N)nc3C)cs2)c1`, 60.7% (active).
`Cc1ccc(CNc2ncc(-c3ccc4c(c3)OCO4)n2C)cc1`: the cytotoxicity is -5.9% (inactive).
As for `Nc1ncn(C(=O)c2ccco2)n1`, the cytotoxicity is 4.4% (inactive).
The result for `CCOC(=O)c1c(-c2cccs2)csc1NC(=O)CCCC(=O)O` reads 25.9% (inactive); that for `O=C(c1cc(-c2cccs2)on1)N1CCOCC1`, 2.8% (inactive); that for `COc1ccc(C2c3c(-c4ccccc4O)n[nH]c3C(=O)N2CCc2ccc(OC)c(OC)c2)cc1` (stereo not drawn), 51.4% (active).
On to `O=C(CCn1c(=O)[nH]c2ccccc2c1=O)N1CCN(c2cccc(C(F)(F)F)c2)CC1`, for which the cytotoxicity was -4.3% (inactive).
The result for `O=C(c1ccc(Br)o1)N1CCN(Cc2ccc3c(c2)OCO3)CC1` reads -4.9% (inactive); that for `CCN(CC)CCNc1nc2c(c(=O)[nH]c(=O)n2C)n1CC(O)COc1ccc(Cl)cc1Cl` (stereo not drawn), 10.6% (inactive); that for `CCCCn1c(SCC(=O)Nc2cc(C)on2)nc2ccccc2c1=O`, -8.1% (inactive).
In the case of `COc1ccc2c(C)nc(Nc3nc(C)cc(=O)[nH]3)nc2c1`, the cytotoxicity was 87.3% (active).
For `CCOC(=O)c1ccccc1NC(=O)c1ccccc1SC`, the cytotoxicity was 21.6% (inactive).
The result for `O=C(c1noc2c1CCCC2)N1CCN(C(c2ccccc2)c2ccccc2)CC1` reads 2.5% (inactive); that for `COc1ccc(S(=O)(=O)Cc2ccc(C(=O)NC3CC3)o2)cc1`, -11.3% (inactive).
The figure for `Nc1c(NC2CCCCC2)c2ccccc2oc1=O` is -25.2% (inactive).
On to `Cn1c(=O)c2c(nc(NCc3cccnc3)n2Cc2cccc(C(F)(F)F)c2)n(C)c1=O`, for which the cytotoxicity is -17.6% (inactive).
The figure for `COc1ccc(CNC(=O)C(C#N)c2nc3ccccc3nc2N2CCN(C)CC2)cc1` (stereo not drawn) is 76.5% (active).
Turning to `O=C(CC(c1ccccc1)c1cc(Cl)ccc1O)N1CCOCC1` (stereo not drawn), the cytotoxicity is 10.5% (inactive).
The figure for `COc1ccccc1C(=O)Nc1nnc(-c2ccc(F)cc2)o1` is -1.2% (inactive); for `O=C(Cn1nnc(-c2ccc3c(c2)OCO3)n1)NCc1ccco1` it is -12.9% (inactive); for `CC1CCCCC1NC(=O)Cn1[nH]c(=O)c2ccccc2c1=O` (stereo not drawn) it is 0.5% (inactive).
The result for `CCc1nc(N2CCOCC2)c(C#N)c2c1CCCC2` reads -2.9% (inactive).
The result for `Cc1cc(C)n(-c2nc(Nc3ccccc3)nc(-n3nc(C)cc3C)n2)n1` reads 9.6% (inactive); that for `Cc1ccc(NC(=O)CSc2nnc(COc3ccc(C#N)cc3)n2-c2ccccc2)cc1C`, -3.3% (inactive).
As to `CC(C)N1CC=C2C(C#N)=C(N)C(C#N)(C#N)C(c3ccccc3)C2C1` (stereo not drawn), the cytotoxicity is 27.9% (inactive).
Consider `COc1cc(Br)cc(/C=N/c2ncn[nH]2)c1O`, for which the cytotoxicity was 85.2% (active).
On to `CC1=CC(C)C2C(=O)N(CCC[N+](C)(C)C)C(=O)C2C1` (stereo not drawn), for which the cytotoxicity is 14.9% (inactive).
The result for `CC(C)c1nc(SCc2ccccn2)c2c(=O)n(C)c(=O)n(C)c2n1` reads 1.9% (inactive); that for `CN(C)S(=O)(=O)c1ccc(-c2ccccc2)cc1`, -6.1% (inactive); that for `COc1ccc(S(=O)(=O)N(C)CC(=O)Nc2cccc(C(C)=O)c2)cc1`, -14.2% (inactive).
The result for `OC(CNCc1ccco1)Cn1c2ccccc2c2ccccc21` (stereo not drawn) reads 40.9% (inactive).
The figure for `c1ccc(Nc2nc(N3CCCCC3)nc(N3CCNCC3)n2)cc1` is 75.8% (active); for `CCOc1ccc(-c2nnc(-c3ccco3)o2)cc1OCC` it is 1.7% (inactive).
Regarding `CC(=O)Nc1ccc(S(=O)(=O)c2ccc(N)cc2)cc1N`, the cytotoxicity is -5.2% (inactive).
Consider `Cc1ccc(-n2c(=O)c(C#N)cc3c(=O)n4ccccc4nc32)cc1`, for which the cytotoxicity is 69.7% (active).
The result for `Cc1ccc(C2(C(F)(F)F)NC(=O)N3CCCN=C3S2)cc1` (stereo not drawn) reads -10.2% (inactive); that for `Fc1ccccc1CSc1nc2ncccc2[nH]1`, -2.9% (inactive).
The figure for `CCCOc1c(OC)cccc1C1CC(=O)Nc2cc3c(cc21)OCO3` (stereo not drawn) is 9.6% (inactive).
For the molecule `COC(=O)/C=C/S(=O)(=O)c1ccc(NC(C)=O)cc1`, the cytotoxicity was 58.8% (active).
For the molecule `O=C1c2ccccc2S(=O)(=O)N1Cc1nc2ccccc2s1`, the cytotoxicity is 3.2% (inactive).
The result for `Cc1ccc(Cl)cc1N1CCN(C(CC(C)C)c2nnnn2CC2CCCO2)CC1` (stereo not drawn) reads 39.6% (inactive); that for `CCCN(C#N)c1nc(NCC)nc(NC(C)C)n1`, -9.4% (inactive); that for `CCOc1ccccc1N1CCN(c2nc3ccccc3nc2C(C#N)C(=O)OC(C)C)CC1` (stereo not drawn), -18.6% (inactive).
As to `CCCCCn1c(N)c(C#N)c2nc3ccccc3nc21`, the cytotoxicity is 2.3% (inactive).
For `O=C(CSc1nnc(-c2ccco2)o1)N1CCOCC1`, the cytotoxicity was -5.8% (inactive).
The result for `CN1CCN(c2nc(-c3ccccc3)c3cc(Cl)ccc3n2)CC1` reads 29.7% (inactive).
The result for `Cc1ccc(C(=O)/C=C/Nc2cccc(O)c2)cc1` reads 60.9% (active); that for `CN(C)c1ccc(-c2nn3c(-c4ccc(Cl)cc4)nnc3s2)cc1`, -7.1% (inactive); that for `C=CCOC(=O)C(C#N)c1nc2ccccc2nc1N1CCN(c2ccccc2OCC)CC1` (stereo not drawn), 4.2% (inactive).
Take `COc1ccc(OC)c(-c2nnc(NC(=O)C(C)Sc3nncn3C)s2)c1` (stereo not drawn): the cytotoxicity is 4.7% (inactive).
The result for `Cc1ccc(S(=O)(=O)c2c(C)nn(C(C)(C)C)c2OC(=O)c2cccs2)cc1` reads 5% (inactive); that for `CC1CCN(c2nc3c(c(=O)[nH]c(=O)n3C)n2Cc2ccccc2Cl)CC1`, 8.5% (inactive).
The result for `COCCn1c(Cc2ccccc2)nnc1SCC(=O)NC(C)C` reads -14.6% (inactive); that for `COc1ccc(-c2cc(C(F)F)n3ncc(C(=O)N4CCN(C(=O)c5ccco5)CC4)c3n2)cc1`, 5.6% (inactive).
The figure for `COc1ccc2nc(NCCO)[nH]c2c1` is -14.2% (inactive).
Take `CC1=Nn2c(nnc2-c2ccco2)SC1`: the cytotoxicity was -17.8% (inactive).
With `CCc1cc(C)cc(OCCNC(=O)c2ncn[nH]2)c1`, the cytotoxicity is 30% (inactive).
With `COCCn1c(=S)[nH]c2cc(C(=O)N3CCN(c4ccccc4OC)CC3)ccc2c1=O`, the cytotoxicity is 6.7% (inactive).
The figure for `O=C(NCCCN1CCN(c2ccccc2F)CC1)C1CCC(=O)N1C1CCCC1` (stereo not drawn) is -6.6% (inactive).
The figure for `CCCn1c(NC(=O)c2cccc(S(=O)(=O)N3CCCC3)c2)nc2ccccc21` is 54% (active); for `CCOc1ccc(OC(=O)c2cccnc2)cc1` it is 10.2% (inactive).
On to `CN(CCc1ccccn1)C(=O)CCNC(=O)Cn1cnc2ccccc2c1=O`, for which the cytotoxicity was -9.4% (inactive).
Regarding `COc1cc(C2C(C#N)=C(C)NC3=C2C(=O)CC(C)(C)C3)cc(OC)c1O` (stereo not drawn), the cytotoxicity is 6.8% (inactive).
Consider `Cc1noc(C(=O)Nc2c(C)nn(Cc3ccccc3)c2C)c1Cl`, for which the cytotoxicity was -3.9% (inactive).
The result for `CCOC(=O)c1[nH]c2ccc(F)cc2c1NC(=O)C(C)N1CCc2cc(OC)c(OC)cc2C1` (stereo not drawn) reads 53.6% (active).
The figure for `Cc1c(C(=O)NCc2ccoc2)oc2ccc3c(c12)C(=O)CC(C)(C)O3` is 36.4% (inactive); for `Cc1ccc(NC(=O)NC2CCCCC2)cc1Cl` it is -4% (inactive).
`CCn1cc(C(=O)NCc2ccccc2OC)c(=O)c2ccc(C)nc21`: the cytotoxicity was -1.4% (inactive).
On to `Cn1c(SCC(=O)c2ccc3c(c2)OCO3)nnc1-c1ccccn1`, for which the cytotoxicity is 3.1% (inactive).
For the molecule `O=C(Cc1ccccc1)N(c1ccc(F)cc1)C1C=CS(=O)(=O)C1` (stereo not drawn), the cytotoxicity is 3.4% (inactive).
The result for `CCOC(=O)c1c(NC(=O)CSc2nc3c(c(=O)n(C)c(=O)n3C)n2C(C)C)sc(C)c1C` reads 77.5% (active); that for `O=C(Nc1c(C(=O)O)oc2ccc(Br)cc12)c1ccccc1`, 31.7% (inactive); that for `CCOC(=O)Nc1ccc2c(c1)N(C(=O)CCN1CCOCC1)c1ccccc1S2=O` (stereo not drawn), 69.3% (active).
The figure for `Cc1cccc2sc(NC(=O)CNS(=O)(=O)c3ccc(Br)s3)nc12` is -11.6% (inactive).
The result for `CCCc1cc(-c2[nH]ncc2-c2ccc(C(=O)OCC)o2)c(O)cc1O` reads 30.9% (inactive).
Regarding `CNC(=O)C1C2C=CC3(O2)C1C(=O)N(C1CC1)C3C(=O)NCc1ccc(OC)cc1` (stereo not drawn), the cytotoxicity is 3.6% (inactive).
The figure for `O=C(OCc1nnc(-c2ccccc2)o1)c1ccc2c(c1)OCCO2` is 5.4% (inactive).
The result for `COc1ccccc1-c1cc(C(F)(F)F)nc(N2CCOCC2)n1` reads -4.5% (inactive); that for `O=C(CSC1=NCCS1)NC1CCCCC1`, 3.6% (inactive); that for `O=C(Nc1ccc(Cl)cc1)N1CCN(c2ccc3nnc(-c4ccc(F)cc4)n3n2)CC1`, 58.7% (active).
The result for `COc1ccc(CCNC(=O)c2ccncc2)cc1OC` reads -13.2% (inactive); that for `CCOC(=O)Nc1cc(=O)c2ccccc2o1`, 38.2% (inactive); that for `CC1=C(C(=O)Nc2ccccc2)C(c2ccco2)C(C#N)=C(SCc2ccccc2)N1` (stereo not drawn), 57.7% (active).
Consider `COc1cc(NC(=O)c2ccc(COc3ccccc3Br)o2)cc(OC)c1OC`, for which the cytotoxicity is 68.9% (active).
The result for `CCCn1nnc(NC(=O)COc2ccccc2Cl)n1` reads 8.6% (inactive); that for `O=C(CSc1nnc(-c2ccco2)c(-c2ccco2)n1)Nc1ccccc1`, 1.2% (inactive); that for `Oc1ccc(CN2CCCc3ccccc32)c2cccnc12`, 36.7% (inactive).
The figure for `COc1cc(C2C(C#N)=C(C)NC3=C2C(=O)CC(C)(C)C3)ccc1O` (stereo not drawn) is -10.6% (inactive); for `CCOC(=O)C1CCCN(c2nc3ccccc3nc2C(C#N)C(=O)OC(C)COC)C1` (stereo not drawn) it is 31.8% (inactive).
`O=C(CN1C(=O)COc2ccccc21)N(Cc1cccnc1)Cc1cccc(F)c1`: the cytotoxicity is -1.8% (inactive).
